From the supplement of paper PMC6555819

How the values were obtained:
Assay in all cases: PBM binding z-score (relative to random genomic background probes); higher = stronger binding; sequences stand for … in GC…GCGATTGACAGCGTAGAATGAAGG
[1] = tested on: PPARg:RXRa DBDmut IVT, anti-RXR (DBD mutation: RXRa K156A/R161A, NR concentration 270 nM, RXRa partner concentration 90 nM)
Summary of the method: (§1)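 Custom Agilent 4×180K protein-binding microarrays carried double-stranded probes. Their 34-nt variable regions held direct-repeat seeds, single-nucleotide variants, half-site ablations and random human genomic background sequences. Arrays were incubated 1 h with ligand-free nuclear receptor dimers in PBS pH 7.4, 2% milk, 0.02% Triton X-100, 1 mM DTT, 0.2 mg/mL BSA and 0.4 mg/ml salmon testes DNA. Antibodies against each partner (one per run) detected binding, and scanned fluorescence was regression-normalized. Binding z-scores use random background probes as reference.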

[2] = tested on: PPARg:RXRa IVT, anti-PPARg (NR concentration 270 nM, RXRa partner concentration 90 nM)
Summary of the method: as §1

[3] = tested on: PPARg DBDmut:RXRa IVT, anti-PPARg (DBD mutation: PPARg1 K132A/R137A, NR concentration 270 nM, RXRa partner concentration 90 nM)
Summary of the method: as §1

[4] = tested on: PPARg DBDmut IVT, anti-PPARg (DBD mutation: PPARg1 K132A/R137A, NR concentration 270 nM)
Summary of the method: as §1

[5] = tested on: PPARg homodimer (NR concentration 180 nM)
Summary of the method: as §1

[6] = tested on: PXR:RXRa (NR concentration 270 nM, RXRa partner concentration 90 nM)
Summary of the method: as §1

[7] = tested on: PXR homodimer (NR concentration 270 nM)
Summary of the method: as §1

[8] = tested on: RARa:RXR (NR concentration 270 nM, RXRa partner concentration 90 nM)
Summary of the method: as §1

[9] = tested on: RARa homodimer (NR concentration 270 nM)
Summary of the method: as §1

[10] = tested on: RARb:RXRa (NR concentration 270 nM, RXRa partner concentration 90 nM)
Summary of the method: as §1

[11] = tested on: RARb homodimer (NR concentration 270 nM)
Summary of the method: as §1

[12] = tested on: RARg:RXRa (NR concentration 270 nM, RXRa partner concentration 90 nM)
Summary of the method: as §1

[13] = tested on: RARg homodimer (NR concentration 270 nM)
Summary of the method: as §1

[14] = tested on: RXRa DBDmut IVT, anti-RXR (DBD mutation: RXRa K156A/R161A, NR concentration 90 nM)
Summary of the method: as §1

[15] = tested on: RXRa homodimer (NR concentration 180 nM)
Summary of the method: as §1

[16] = tested on: THRa:RXRa (NR concentration 90 nM, RXRa partner concentration 90 nM)
Summary of the method: as §1

[17] = tested on: THRa homodimer (NR concentration 90 nM)
Summary of the method: as §1

[18] = tested on: VDR homodimer (NR concentration 270 nM)
Summary of the method: as §1

Sequence	PBM binding z-score [1]	PBM binding z-score [2]	PBM binding z-score [3]	PBM binding z-score [4]	PBM binding z-score [5]	PBM binding z-score [6]	PBM binding z-score [7]	PBM binding z-score [8]	PBM binding z-score [9]	PBM binding z-score [10]	PBM binding z-score [11]	PBM binding z-score [12]	PBM binding z-score [13]	PBM binding z-score [14]	PBM binding z-score [15]	PBM binding z-score [16]	PBM binding z-score [17]	PBM binding z-score [18]
TCTTGTAGATCAAGCAGGTTAAGAAAGCCTGAGT	1.72	0.78	0.218	0.401	0.138	0.519	0.388	0.546	-0.0455	0.228	0.31	0.0826	-0.299	0.319	0.444	0.331	-0.339	0.113
TCATATAGGTAGACAGGTGAAAGTCCGTAAGTTA	3.02	1.33	1.18	0.507	1.25	0.852	0.981	0.512	1.24	0.76	0.985	0.378	0.361	1.68	0.907	0.763	0.486	0.286
GGAACGAGGGCATTCGAGTTGATAGCGTGGCGAT	3.44	2.02	-0.574	-0.961	0.0421	3.71	1.79	0.221	-0.388	1.85	0.509	0.892	1.16	3	0.583	3.13	-0.46	3.6
CGTCCAAGGTCCTAGGAGGTCAGTGAAGACAGAT	-0.235	0.579	-1.17	-1.02	1.48	3.01	0.587	2.87	0.328	2.42	2.93	2.53	2.38	0.216	2.14	4.08	0.834	1.06
TCCGACAGGTGAAGGTAACTCAGGTACGCAGTCG	1.51	1.05	-0.595	-0.742	-0.0885	0.293	-0.308	0.63	-0.702	0.858	0.334	0.325	0.374	0.258	0.788	1.3	-0.0593	0.0508
ATCGAAAGGTAGTGAGGTGAGTATACAGAAAGGC	-0.75	0.597	0.685	1.02	-0.358	-0.273	0.226	-0.126	0.18	0.322	0.406	0.407	0.62	-0.693	0.164	1.5	0.917	-0.237
CGTCCAAGTTCAGAGAGGTCAGTGAATGCCGAGT	0.453	0.71	-0.268	-0.219	4.09	6.4	13	3.9	1.51	4.09	4.58	4.46	5	4.24	3.48	3.14	1.43	7.06
CGAAGTAGGTCAAGGACAGTGAATCTCCGCACGC	8.4	8.73	5.06	1.85	2.14	1.39	-0.253	2.46	0.686	3.95	3.17	3.94	4.66	1.45	2.92	3.07	1.51	0.462
TCTGCTAGGTCAGTTGGTCAGGTAACGAGCTGCC	2.56	3.24	0.0917	0.385	0.478	0.0993	-0.744	0.735	-0.871	3.3	2.67	2.55	3.52	0.427	0.908	1.95	0.951	-0.545
TGAATGAGGTTATGAGATCAGGGAACGTTGCAAA	1.33	2.1	0.285	-0.0697	0.328	0.684	0.16	1.57	-0.0238	1.39	0.266	1.6	1.13	0.145	2.19	1.95	0.132	0.305
ATCGAAAGGTCGAAGTTGAGTATACCCACCCGAA	0.0828	1.59	1.1	1	1.31	3.05	0.0112	3.76	0.0634	3.84	2.55	4.07	3.83	1.9	4.79	2.01	-0.00538	1.02
TGAATGAGGTTATAAGATCAGCGAACGTTGCAAA	1.18	2	0.4	-0.321	-0.104	0.634	-0.373	1.33	-0.341	1.06	0.0466	1.48	1.05	0.409	1.9	1.61	-0.141	0.262
CTACCAAGGTGAACAAGGTCGATGATTACTATTC	2.72	2.64	0.547	0.654	0.419	1.43	0.443	1.63	0.548	1.95	2.03	1.58	1.71	0.696	1.61	2.89	1.41	0.758
ATCTCTAGGTAAAGTTCAGAGAAAGATCGATAGA	2.15	2.79	1.18	0.787	2.17	2.04	1.86	1.25	1.48	2.51	2.23	2.13	2.6	1.45	1.42	1.13	-0.103	2.03
CCGGGTAGGTTATGGGGCATTCAGGCAACGGTGA	0.0778	1.73	-0.642	-0.773	0.724	0.144	0.122	0.51	0.0053	1.1	1.1	0.906	0.708	-1.46	0.781	0.806	0.313	0.138
GCAACGAGGGCAAGTTGATAGCAGAGTTTGATGG	2.75	1.85	-0.194	-0.32	0.288	0.924	0.464	0.816	-0.0307	2.8	1.66	1.61	1.77	2.2	0.98	1.36	0.152	1.66

Sequence	PBM binding z-score [1]	PBM binding z-score [2]	PBM binding z-score [3]	PBM binding z-score [4]	PBM binding z-score [5]	PBM binding z-score [6]	PBM binding z-score [7]	PBM binding z-score [8]	PBM binding z-score [9]	PBM binding z-score [10]	PBM binding z-score [11]	PBM binding z-score [12]	PBM binding z-score [13]	PBM binding z-score [14]	PBM binding z-score [15]	PBM binding z-score [16]	PBM binding z-score [17]	PBM binding z-score [18]
GGAACGAGGGCAAGTCGATAGCAGAGTTTGATGG	3.57	2.5	-0.206	-0.527	-0.162	0.167	0.469	-0.0113	-0.744	2.41	1.18	1.36	2	1.89	0.701	0.983	-0.0774	1.08
TCTTGTAGATCAACAGGTGGTTAAGAAAGATCGA	1.73	0.582	0.605	0.677	0.713	-0.0683	0.00391	0.0313	0.688	-0.0604	-0.322	-0.241	-0.25	0.571	-0.126	-0.453	-0.243	-0.227
CGAACTAGGTCATTGGCAGGACAGTGAATAGTAA	8.14	8.31	3.04	0.566	1.51	1.61	-0.0888	2.11	0.516	3.71	2.75	4.52	4.07	2.36	2.52	3.09	0.749	0.995
AATACAGGGTCACTAGGCCAGAATAGGTACGAAT	3.44	5.78	1.66	1.79	2.05	3.16	0.787	4.21	1.45	4.27	3.3	5.17	4.76	2.85	5.58	3.41	1.4	2.52
TTACCAAGGTGAAAGGACGTTGATGCACGCCTTG	1.91	2.84	0.863	0.655	0.691	-0.0719	-0.136	0.603	-0.181	1.6	0.523	0.792	0.651	-0.0859	0.819	1.36	0.386	-0.00942
ATACCAAGGTGATCTTGAGGTCGTTGATACTAAC	0.853	1.45	0.8	0.628	1.02	3.3	2.03	2.54	0.867	1.71	1.9	2.62	1.12	1.19	2.04	3.66	2.9	3.21
GATACAGGGTCAGCTAGAGGCCAGTGTATGGAAA	0.823	2.25	0.256	-0.378	3.5	3.29	0.17	4.54	-0.191	4.15	3.64	6.8	5.06	1.51	4.25	2.98	0.265	0.727
GCGAGCAGGCCATTTGGGTCACTCAATGACGGGC	0.844	2.03	-1.33	-0.968	0.0566	0.738	0.189	0.937	-0.309	1.69	1.96	1.09	1.37	0.115	0.824	1.85	0.687	0.921
CCTAGTTGGTCCGGAGGTCACACACCGGATATGA	0.0727	1.77	-0.285	0.613	2.74	4.13	1.54	4.43	1.45	3.47	3.85	4.35	3.68	0.525	4.56	3.62	2.86	2.79
TATAGCAGGCCAGAGGGTCACTCAAGAGGTACGG	-0.0119	1.41	0.475	-0.0534	1.11	1.73	-0.392	2.46	-0.269	2.09	2.58	2.61	2.09	-1	2.67	1.76	-0.288	0.651
TCGAGTAGGTTAGGGGCTTTCAGAATGGCGTCGA	2.03	1.11	-0.958	-0.419	0.523	-0.179	-0.00687	-0.485	0.102	0.395	0.146	-0.192	-0.707	0.128	0.00359	-0.109	0.122	-0.301
GTACCAAGGTGAATAGGGCGTTGATGAGTAGGCG	1.79	2.39	0.11	-0.0449	0.629	-0.0283	0.127	0.434	0.194	1.5	1.21	1.13	0.952	-0.247	0.599	1.36	0.767	0.221
ATATGTAGGTTAAGGGTCACTCAGGTTGGTTCGC	7.97	8.15	1.94	2.59	3.56	5.09	1.94	6.1	2.24	3.95	4.35	4.99	4	1.82	6.33	3.59	2.01	3.47
CATACAGGGTCAGCTAGGCCAGAGAAGGGACGGC	1.21	2.58	0.932	-0.117	1.9	2.24	0.0894	3.29	0.36	4.16	3.35	4.63	5.1	1.74	4.46	2.99	0.568	1.67
ATTTACGGGTCAACGAGGTTATAGCACGCGTATA	3.42	4.88	2.57	2.5	2.8	5.6	4.18	5.97	1.69	4.48	3.79	6.1	5.62	2.5	6.99	4.19	1.43	4.5
